NPR1 antag = antagonists of human natriuretic peptide receptor Npr1; Potency, µM (titrated, usually from 46.3 µM), for inactives: top-dose activity change, negative = inhibition, hits mostly inhibitors; AID 1347048; P16066; HEK293 hNpr1 GloSensor cGMP, ANP-stimulated luminescence; 1.6% of 76,000 active; calls by dose curve; also: nearly all actives have a fitted effect of over 60% in size
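HEK293 cells stably expressing human Npr1 and cGMP GloSensor pGS-40F, loaded 2 h with 2% GloSensor reagent, given compound 30 min at room temperature. Luminescence read before and 20 min after 0.1 nM hNppA.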
Luciferase inh = Photinus pyralis luciferase inhibition | Potency, µM (doses to about 115 µM), most hits filed as inhibitors | P08659 | AID 1347043 | 2.5% of 76,000 active | purified P. pyralis luciferase, luminescence, biochemical; also: nearly all actives have a fitted effect of over 65% in size
Target sequence (P08659 whole entry, looked up): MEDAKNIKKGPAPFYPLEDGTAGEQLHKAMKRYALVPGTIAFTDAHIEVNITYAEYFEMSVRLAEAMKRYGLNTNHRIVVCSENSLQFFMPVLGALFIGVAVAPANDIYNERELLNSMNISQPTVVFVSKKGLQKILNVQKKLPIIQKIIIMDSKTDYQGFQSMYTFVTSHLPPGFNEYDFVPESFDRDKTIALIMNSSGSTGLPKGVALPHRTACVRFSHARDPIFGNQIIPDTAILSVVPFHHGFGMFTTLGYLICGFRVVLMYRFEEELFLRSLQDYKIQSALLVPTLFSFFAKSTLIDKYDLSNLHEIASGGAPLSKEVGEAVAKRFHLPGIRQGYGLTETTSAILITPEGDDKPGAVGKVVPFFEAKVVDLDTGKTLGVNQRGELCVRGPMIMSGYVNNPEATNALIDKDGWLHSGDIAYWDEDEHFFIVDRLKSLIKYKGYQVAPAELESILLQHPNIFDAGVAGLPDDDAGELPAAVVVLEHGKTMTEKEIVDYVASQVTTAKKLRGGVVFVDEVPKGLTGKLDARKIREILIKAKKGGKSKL
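FLuc 10nM, D-luciferin 10uM, ATP 10uM, Mg acetate 10mM, Tris acetate pH 7.5, Tween/BSA; cpd qHTS; enzyme added last; CCD luminescence.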
HEK cytotox = kills HEK 293 cells; HEK 293 viability, ATP luminescence (CellTiter-Glo), 48-72 h; Potency, µM (doses to about 115 µM), for the others: at the top dose activity change, negative = cytotoxicity, usual class: inhibitors; 6.6% of 94,000 active; AID 1345083; also: nearly all actives have a fitted effect of over 60% in size
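HEK 293 cells at 250 cells/well were exposed to compounds by pintool transfer for 48 or 72 hr at 37 degree Celsius, 5% CO2. Viability was read as ATP-coupled luminescence with CellTiter-Glo after 10 min at room temperature.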
NIH3T3 tox = cytotoxic compounds in NIH 3T3 cells; NIH 3T3 viability, CellTiter-Glo ATP luminescence, 48-72 h; 4.3% of 94,000 active; Potency, µM (highest dose often 96.7 µM), without a hit: at the top dose activity change, negative = cytotoxicity, most hits filed as inhibitors; also: nearly all actives have a fitted effect of over 55% in size
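Viability of NIH 3T3 cells after 48 or 72 hr compound treatment at 37 °C was assessed by CellTiter-Glo, with luminescence imaged following a 10 min room-temperature step.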
* hit, by the source's call; i = inactive; ? = inconclusive; · = not tested or not shown; [ ] = remark or other dose. A selection: hits, their analogues and other compounds. The true share with any hit is near 11%. Unless noted, calls follow the shape of the dose curve; as a rule, active = well fitted curve in the direction sought with a large enough effect; inconclusive = small, poorly fitted or top-dose-only effect, or another doubt; inactive = no such curve, though single readings can be large; an effect the other way counts as inactive or inconclusive. % is scaled to controls: 0 for no effect and ±100 for the full control effect; potency is read from the fitted curve at half-maximal effect.

SMILES | NPR1 antag | Luciferase inh | HEK cytotox | NIH3T3 tox
Cc1nn2c(c1-c1ccccc1-c1ccccc1)N(C(=O)Cc1ccc3c(c1)OCO3)CCC2 | -30.0% | i | ? | ?
COc1cccc(C(=O)N2CCC(N3C(=O)c4c(c(C)nn4-c4ccccc4)C3C3CC3)C2)c1 (stereo not given) | · | · | 35.5µM* | ?
COC(=O)c1ccc(NC(=O)Cn2nc3n(c2=O)CCCC3)cc1 | 3.6% | i | -5.6% | i
O=C1Nc2ccccc2O[C@H]2C[C@@H]1N(Cc1ccccc1)C2 | -12.9%[70.6 µM] | i | ? | -37.1%[174 µM]
c1ccc(Cn2cc(CN3CCN(c4ccncc4)CC3)c(-c3cc4ccccc4o3)n2)cc1 | 0.9% | i | 39.8µM* | 28.2µM*
O=C(c1ccncc1)N1CCC2(CC1)N=C(c1ccccc1)NO2 | 4.1% | i | 7.3% | i
Cc1cccc(-c2noc(CCC(=O)N3CCC(C)(c4noc(C)n4)CC3)n2)c1 | -12.0% | i | 44.7µM* | ?
COCC1(O)CCOC2(CCN(C(=O)c3cccnc3)CC2)C1 (stereo not given) | · | · | -3.0% | -5.5%
CC1=C[C@@H](CNC(=O)CC2(CC(=O)O)CCCC2)[C@H](C(C)C)C[C@H]1Cc1nc2ccccc2n1C | 1.0% | i | ? | ?
COc1ccc(-c2cn3c(n2)CO[C@@H](CNCc2nccn2C)C3)cc1 | 7.1%[70.6 µM] | ? | -7.4%[172 µM] | -7.6%[174 µM]
O=C(c1ccc(-c2cccs2)cc1)N1CCC(N[S+](=O)([O-])c2cccs2)CC1 | · | · | 44.7µM* | ?
O=C(c1nc(-c2ccc(Cl)cc2)c2ccccn12)N1CCCC1 | -0.5%[70.6 µM] | 44.7µM* | ? | ?
N#Cc1ccc(S(=O)(=O)N2CCC3(CC2)CC2C(=O)NCCN2C3)cc1 (stereo not given) | 7.2% | i | -12.9% | -10.8%
CN(C(=O)c1ccc2oc(CCc3ccccc3)nc2c1)C1CCOC1 (stereo not given) | -13.1% | ? | ? | -34.5%
C=CCN1C[C@H]2COc3cc(OC)ccc3[C@H]2N(C(=O)c2ccc(F)cc2)CCC1=O | · | · | -3.8% | ?
CCOc1cc(CN(C)C(=O)c2cc(C)sc2NC(=O)C(C)(C)C)ccc1OC | 0.5% | i | ? | -11.4%
CCC(NC(=O)c1ccc2nc(-c3ccc(F)cc3)cn2c1)c1ncc(C)[nH]1 (stereo not given) | -6.5% | 7.94µM* | ? | ?
Cc1nc2c(NC(=O)Nc3cccc(C(F)(F)F)c3)cccn2n1 | -24.1% | ? | 35.5µM* | ?
O=C(C1CC1)N1CCC(O)(c2csc(CN3CCc4ccccc4C3)n2)CC1 | 4.0%[70.6 µM] | i | ? | ?
O=C(C[C@@H]1CCNC[C@@H]1Cc1cc(-c2ccc(F)cc2)on1)NCc1ccco1 | -13.4%[70.6 µM] | i | ? | ?
COc1cccc(CNC(=O)c2noc(-c3ccc(C)cc3)n2)c1 | -1.7% | 28.2µM* | -11.7% | -21.5%
CN1CCCC2(C1)CN(Cc1cccnc1)c1ccc(C(=O)NCc3cccs3)cc12 (stereo not given) | 6.1%[70.6 µM] | i | ? | ?
CC(=O)Nc1cccc(-c2cnc3n[nH]c(-c4ccc(F)cc4C)c3n2)c1 | -30.4%[70.6 µM] | i | 20µM* | 25.1µM*
CN(C)c1ccc(C(=O)N2CCC[C@H]2c2nc(-c3ccccc3)no2)cc1 | -8.9% | i | ? | -24.6%
C[S+](=O)([O-])NCc1nnc2n1C(C(=O)NCc1cccc(C(F)(F)F)c1)CC2 (stereo not given) | · | · | i | -16.3%
SMILES | NPR1 antag | Luciferase inh | HEK cytotox | NIH3T3 tox
Cc1cc(Cl)ccc1S(=O)(=O)N1CCc2nn(C)c(=O)n2CC1 | -9.0% | i | 4.6% | 4.4%
CN(C)c1cccc(-c2cnc(Nc3cccc(N[S+](C)(=O)[O-])c3)c3c2CCO3)c1 | ? | ? | 20µM* | ?
CC(=O)Nc1ccc(CN2CCC3(CC2)CC(=O)c2ccc(Cl)cc2O3)cc1 | 12.3% | i | 50.1µM* | ?
Cc1nnc2ccc(N3CCCC(NS(C)(=O)=O)C3)nn12 (stereo not given) | · | · | 3.6%[172 µM] | -4.6%[138 µM]
COc1ccc(CNC(=O)C[C@@H]2CCNC[C@@H]2Cc2cc(-c3ccc(F)cc3)on2)cc1 | -6.3% | i | 79.4µM* | ?
CCn1ncc(NC(=O)Cn2ncc3cc(-c4ccc(F)cc4F)ccc32)n1 | 12.6µM* | ? | -64.2% | ?
Cn1nc(-c2cccc(F)c2)c(N2CCCCC2)c1NC(=O)Nc1ccccc1 | · | · | ? | 28.2µM*
Cc1ncoc1C(=O)N1CCC(F)(c2nc(-c3ccncc3)no2)CC1 | -2.3% | i | -3.5% | 3.9%
COc1ccc(C(=O)N[C@@H]2C=C[C@@H](c3c(C)nn(-c4ccc(C)c(Cl)c4)c3C)C2)cc1 | ? | 31.6µM* | ? | ?
COCC(=O)NC1CCN(Cc2cccc(-c3ccccc3OC)c2)CC1 | · | · | i | -21.0%
O[C@@H]1CN(Cc2ccc(-n3cccn3)cc2)CC[C@H]1c1ccc(F)cc1 | ? | i | 39.8µM* | -28.6%
COCCNC(=O)CC(c1ccc(Cl)cc1)c1c[nH]c2ccc([N+](=O)[O-])cc12 (stereo not given) | ? | i | 39.8µM* | ?
COc1cccc(CNC(=O)c2c[nH]c3ncccc23)c1 | 5.4%[70.6 µM] | 39.8µM* | -15.3%[172 µM] | ?
CCC(=O)N1CCCN(C)c2ccccc21 | -0.1% | i | i | 1.8%
CC1(C)CN(Cc2cn(Cc3ccccc3)nc2-c2cc3ccccc3o2)CCO1 | -2.7% | i | ? | ?
CCN1c2cc(C(=O)Nc3ccc(Cl)c(C)c3)ccc2C(=O)N2CCCCC21 (stereo not given) | 3.6% | i | 15.8µM* | ?
COc1ccc(C[C@H](NC(=O)[C@@H]2C[C@H](NC(=O)Nc3cccc(OC)c3)CN2C(=O)c2cccn2C)C(N)=O)cc1 | -1.7% | i | 2.3% | i
CNC(=O)[C@@H]1CCCN1c1nccc(Nc2ccccc2OC)n1 | · | · | -14.3%[172 µM] | -7.2%[138 µM]
O=C(c1nc(-c2ccc(Cl)cc2Cl)c2ccccn12)N1CCN(c2ncccn2)CC1 | · | · | 39.8µM* | ?
O=C(Nc1ccc(F)cc1F)N[C@H]1C[C@H]2C(=O)NC[C@@H](CCC(=O)N3CCc4ccccc43)N2C1 | -1.4% | i | 3.6% | -5.2%
OCC1(CCCc2ccccc2)CCN(Cc2ccc(-n3cccn3)cc2)CC1 | ? | i | ? | 39.8µM*
O=C1NCCCCCN(C(=O)CC2CCCC2)[C@@H]2C[C@@H](C(=O)N3CCc4ccccc4C3)C[C@H]12 | -10.9% | i | 31.6µM* | ?
COc1cccc(N2C(=O)NC(=NC3CCCC3)C23CCN([S+](=O)([O-])c2cccc(OC)c2)C3)c1 (stereo not given) | · | · | -19.6% | -23.4%
Clc1cccc(-c2cnc([C@@H]3COCCN3C3CCCCC3)[nH]2)c1 | -2.2%[70.6 µM] | i | 79.4µM* | ?
O=C1NCCCCCCN(C(=O)c2cccnc2)[C@H]2CCC[C@@H]12 | 6.1% | i | 3.3% | i
COc1ccc(CCC(=O)N2CCCC(c3nc(-c4ccccc4)no3)CCNC(=O)CC2)cc1 (stereo not given) | 4.6% | i | 89.1µM* | ?
O=C(C1CCCCN1Cc1ccc(-c2ccsc2)cc1)N1CCC(Cc2ccccc2)CC1 (stereo not given) | · | · | ? | 35.5µM*
O=C(N[C@H]1CCN2C(=O)c3cc(-c4ccc(F)cc4F)ccc3NC(=O)[C@@H]2C1)c1cccs1 | 1.8% | i | ? | ?

Compound activity as filed in PubChem BioAssay.
